According to PubChem BioAssay (NCI):
About 79,000 compounds went through this panel and 15% of them were active in at least one assay; those are over-represented in the sample as a whole. Unmarked numbers belong to inactive results. Active and inactive are the calls of the source. No stated cut-off is given here; in the data, active means growth inhibition above about 70%; inactive means the rest.

Tests used:
[1] = NCI Yeast Anticancer Drug Screen. Data for the rad52 strain (AID 147);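 further: 0% = growth of vehicle-treated control cultures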; details: S. cerevisiae rad52 mutant growth inhibition, active compounds read high
In short: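 Read-out: growth inhibition versus vehicle-treated controls. Cells were a DNA repair-deficient yeast strain treated with compounds.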

[2] = NCI Yeast Anticancer Drug Screen. Data for the rad50EPP+ strain (AID 151);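 further: 0% = growth of vehicle-treated control cultures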; details: S. cerevisiae rad50 mutant strain, active compounds read high
In short: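 Growth inhibition read against vehicle controls in rad50EPP+ yeast, a strain altered in DNA damage repair, after compound exposure.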

[3] = NCI Yeast Anticancer Drug Screen. Data for the mgt1 strain (AID 153); details: S. cerevisiae mgt1 mutant growth inhibition, active compounds read high
In short: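 mgt1 yeast grown with test compound; read-out is growth inhibition versus vehicle-treated cultures.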

[4] = NCI Yeast Anticancer Drug Screen. Data for the rad50 strain (AID 155);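 further: 0% = growth of vehicle-only cultures of the same strain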; details: S. cerevisiae rad50 strain growth inhibition, active compounds read high
In short: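 Inhibition values express reduced yeast growth in compound-treated cultures relative to vehicle-treated controls.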

[5] = NCI Yeast Anticancer Drug Screen. Data for the mec2-1 strain (AID 157); details: S. cerevisiae mec2-1 strain, active compounds read high
In short: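 Yeast mec2-1 mutant treated with compound. Readout: growth inhibition vs vehicle controls.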

[6] = NCI Yeast Anticancer Drug Screen. Data for the rad14 strain (AID 159);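 further: 0% = growth of vehicle-treated control cultures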; details: S. cerevisiae rad14 strain growth inhibition, active compounds read high
In short: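 A mutant yeast strain defective in DNA damage repair is treated with compound; inhibition of its growth is scored against untreated, vehicle-exposed cultures.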

[7] = NCI Yeast Anticancer Drug Screen. Data for the sgs1 mgt1 strain (AID 161);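 further: 0% = growth of cultures given vehicle only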; details: S. cerevisiae sgs1 mgt1 strain, active compounds read high
In short: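 Mutant yeast exposed to compound; growth scored against vehicle-only wells.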

[8] = NCI Yeast Anticancer Drug Screen. Data for the CLN2oe strain (AID 163);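 further: 0% = growth of vehicle-only control cultures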; details: S. cerevisiae CLN2oe strain, active compounds read high
In short: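 Read-out: yeast growth inhibition, expressed relative to vehicle-only controls. The strain bears an engineered cell-cycle alteration.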

[9] = NCI Yeast Anticancer Drug Screen. Data for the cln2 rad14 strain (AID 165);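 further: 0% = growth equal to vehicle treated cultures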; details: S. cerevisiae cln2 rad14 strain, active compounds read high
In short: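 cln2 rad14 yeast strain; compound exposure; growth inhibition read vs vehicle controls.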

[10] = NCI Yeast Anticancer Drug Screen. Data for the bub3 strain (AID 167); details: S. cerevisiae bub3 mutant strain, active compounds read high
In short: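 Steps: expose the mutant yeast strain to compound; grow alongside vehicle-treated cultures; measure growth; express inhibition against the vehicle cultures.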

[11] = NCI Yeast Anticancer Drug Screen. Data for the wt2 strain (AID 169);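 further: 0% = growth of vehicle-treated yeast cultures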; details: S. cerevisiae wt2 strain growth inhibition, active compounds read high
In short: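 Read-out: growth inhibition versus vehicle-treated control cultures after compound exposure of the yeast strain.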

[12] = NCI Yeast Anticancer Drug Screen. Data for the mlh1 strain (AID 171);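 further: 0% = growth of vehicle-treated control cultures of the same strain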; details: S. cerevisiae mlh1 strain growth inhibition, active compounds read high
In short: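 Read-out: growth inhibition versus vehicle controls. Strain: engineered yeast with a defined DNA repair or cell cycle defect, compound-treated.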

[13] = NCI Yeast Anticancer Drug Screen. Data for the sgs1 strain (AID 173);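 further: 0% = growth of vehicle-only control cultures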; details: S. cerevisiae sgs1 mutant, active compounds read high
In short: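 Read-out: yeast growth inhibition relative to vehicle controls, following compound exposure of a strain with a defined DNA repair/cell cycle alteration.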

[14] = NCI Yeast Anticancer Drug Screen. Data for the mlh1 rad18 strain (AID 175); details: S. cerevisiae mlh1 rad18 strain growth inhibition, active compounds read high
In short: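 Yeast w/ defined DNA-repair lesions; compound exposure; growth vs vehicle controls → % inhibition.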

[15] = NCI Yeast Anticancer Drug Screen. Data for the rad18 strain (AID 177); details: S. cerevisiae rad18 mutant growth inhibition, active compounds read high
In short: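 Readout: growth inhibition vs vehicle controls. Cells: genetically altered yeast strain, DNA repair defect.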

[16] = at 5.0 µM (retest, dose inferred, filed as 0.5)
[17] = at 50.0 µM (retest, dose inferred, filed as 5.0)

Which growth inhibition ([1]; at 1.2 µM) does the source give for `Oc1cccnc1[Se]` here?
Its growth inhibition is 4%.

What about the growth inhibition ([1]; at 3.7 µM) of the same compound?
Its growth inhibition is 7%.

What about the growth inhibition ([1]; at 11.0 µM) of the same compound?
Its growth inhibition is 55%.

And the growth inhibition ([1]; at 33.0 µM)?
Its growth inhibition is 99% (active).

What about the growth inhibition ([1]; at 100.0 µM) of the same compound?
The growth inhibition was 99% (active).

What about the growth inhibition ([2]; at 1.2 µM) of the same compound?
The growth inhibition was 1%.

And the growth inhibition ([2]; at 3.7 µM)?
Its growth inhibition is 9%.

What about the growth inhibition ([2]; at 11.0 µM) of the same compound?
The growth inhibition was 33%.

What about the growth inhibition ([2]; at 33.0 µM) of the same compound?
Its growth inhibition is 74% (active).

And the growth inhibition ([2]; at 100.0 µM)?
The growth inhibition was 96% (active).

What about the growth inhibition ([3]; at 1.2 µM) of the same compound?
The growth inhibition was -4%.

And the growth inhibition ([3]; at 3.7 µM)?
Its growth inhibition is -3%.

What about the growth inhibition ([3]; at 11.0 µM) of the same compound?
Its growth inhibition is -2%.

What about the growth inhibition ([3]; at 33.0 µM) of the same compound?
Its growth inhibition is 68%.

What about the growth inhibition ([3]; at 100.0 µM) of the same compound?
Its growth inhibition is 99% (active).

And the growth inhibition ([4]; at 1.2 µM)?
The growth inhibition was 2%.

And the growth inhibition ([4]; at 3.7 µM)?
The growth inhibition was 6%.

And the growth inhibition [4, 16]?
The growth inhibition was -15%.

And the growth inhibition ([4]; at 11.0 µM)?
Its growth inhibition is 60%.

What about the growth inhibition ([4]; at 33.0 µM) of the same compound?
Its growth inhibition is 98% (active).

What about the growth inhibition [4, 17] of the same compound?
Its growth inhibition is 55%.

What about the growth inhibition ([4]; at 50.0 µM) of the same compound?
Its growth inhibition is 99% (active).

What about the growth inhibition ([4]; at 100.0 µM) of the same compound?
Its growth inhibition is 99% (active).

And the growth inhibition ([5]; at 1.2 µM)?
The growth inhibition was -3%.

And the growth inhibition ([5]; at 3.7 µM)?
Its growth inhibition is -5%.

What about the growth inhibition [5, 16] of the same compound?
Its growth inhibition is -2%.

What about the growth inhibition ([5]; at 11.0 µM) of the same compound?
Its growth inhibition is -3%.

What about the growth inhibition ([5]; at 33.0 µM) of the same compound?
The growth inhibition was 38%.

What about the growth inhibition [5, 17] of the same compound?
The growth inhibition was -10%.

And the growth inhibition ([5]; at 50.0 µM)?
The growth inhibition was 97.5% (active).

And the growth inhibition ([5]; at 100.0 µM)?
Its growth inhibition is 98% (active).

What about the growth inhibition ([6]; at 1.2 µM) of the same compound?
Its growth inhibition is 1%.

What about the growth inhibition ([6]; at 3.7 µM) of the same compound?
Its growth inhibition is 1%.

What about the growth inhibition ([6]; at 11.0 µM) of the same compound?
Its growth inhibition is 5%.

What about the growth inhibition ([6]; at 33.0 µM) of the same compound?
Its growth inhibition is 95% (active).

And the growth inhibition ([6]; at 100.0 µM)?
Its growth inhibition is 99% (active).

And the growth inhibition [7, 16]?
Its growth inhibition is -10%.

What about the growth inhibition [7, 17] of the same compound?
Its growth inhibition is 4%.

And the growth inhibition ([7]; at 50.0 µM)?
The growth inhibition was 95.3% (active).

And the growth inhibition ([8]; at 1.2 µM)?
Its growth inhibition is -3%.

What about the growth inhibition ([8]; at 3.7 µM) of the same compound?
The growth inhibition was 3%.

What about the growth inhibition ([8]; at 11.0 µM) of the same compound?
The growth inhibition was -8%.

And the growth inhibition ([8]; at 33.0 µM)?
The growth inhibition was 2%.

What about the growth inhibition ([8]; at 100.0 µM) of the same compound?
The growth inhibition was 37%.

What about the growth inhibition [9, 16] of the same compound?
Its growth inhibition is 7%.

What about the growth inhibition [9, 17] of the same compound?
Its growth inhibition is 6%.

What about the growth inhibition ([9]; at 50.0 µM) of the same compound?
Its growth inhibition is 99% (active).

What about the growth inhibition ([10]; at 1.2 µM) of the same compound?
Its growth inhibition is -6%.

What about the growth inhibition ([10]; at 3.7 µM) of the same compound?
The growth inhibition was -7%.

What about the growth inhibition [10, 16] of the same compound?
The growth inhibition was -21%.

What about the growth inhibition ([10]; at 11.0 µM) of the same compound?
The growth inhibition was -13%.

What about the growth inhibition ([10]; at 33.0 µM) of the same compound?
Its growth inhibition is -5%.

What about the growth inhibition [10, 17] of the same compound?
Its growth inhibition is -18%.

What about the growth inhibition ([10]; at 50.0 µM) of the same compound?
Its growth inhibition is 99.2% (active).

And the growth inhibition ([10]; at 100.0 µM)?
Its growth inhibition is 63%.

And the growth inhibition ([11]; at 1.2 µM)?
Its growth inhibition is -5%.

What about the growth inhibition ([11]; at 3.7 µM) of the same compound?
The growth inhibition was -9%.

What about the growth inhibition ([11]; at 11.0 µM) of the same compound?
The growth inhibition was -15%.

What about the growth inhibition ([11]; at 33.0 µM) of the same compound?
The growth inhibition was 97% (active).

And the growth inhibition ([11]; at 100.0 µM)?
The growth inhibition was 99% (active).

And the growth inhibition ([12]; at 1.2 µM)?
Its growth inhibition is -2%.

And the growth inhibition ([12]; at 3.7 µM)?
The growth inhibition was 2%.

And the growth inhibition ([12]; at 11.0 µM)?
Its growth inhibition is 11%.

What about the growth inhibition ([12]; at 33.0 µM) of the same compound?
The growth inhibition was 98% (active).

What about the growth inhibition ([12]; at 100.0 µM) of the same compound?
Its growth inhibition is 99% (active).

And the growth inhibition ([13]; at 1.2 µM)?
The growth inhibition was -1%.

What about the growth inhibition ([13]; at 3.7 µM) of the same compound?
Its growth inhibition is 21%.

And the growth inhibition ([13]; at 11.0 µM)?
The growth inhibition was 11%.

And the growth inhibition ([13]; at 33.0 µM)?
The growth inhibition was 98% (active).

What about the growth inhibition ([13]; at 100.0 µM) of the same compound?
Its growth inhibition is 99% (active).

What about the growth inhibition [14, 16] of the same compound?
Its growth inhibition is 7%.

What about the growth inhibition [14, 17] of the same compound?
The growth inhibition was 59%.

What about the growth inhibition ([14]; at 50.0 µM) of the same compound?
The growth inhibition was 98% (active).

What about the growth inhibition ([15]; at 1.2 µM) of the same compound?
The growth inhibition was -2%.

And the growth inhibition ([15]; at 3.7 µM)?
Its growth inhibition is 3%.

What about the growth inhibition ([15]; at 11.0 µM) of the same compound?
Its growth inhibition is 20%.

What about the growth inhibition ([15]; at 33.0 µM) of the same compound?
The growth inhibition was 94% (active).

And the growth inhibition ([15]; at 100.0 µM)?
Its growth inhibition is 99% (active).
